Experimental data from PubChem BioAssay (Tox21).
Inconclusive results are not listed. Where a call stands in place of a potency, no number is given. A structure can be active in one record and inactive in another. Active and inactive are the calls of the source. Calls come from the whole dose curve.

test: qHTS assay to identify small molecule agonists of the progesterone receptor (PR) signaling pathway - cell viability counter screen (AID 1346799); settings: PR-UAS-bla HEK293T viability, CellTiter-Glo luminescence, 16 h; series mostly up to 92.4 µM; note: nearly all actives have a fitted effect of over 45% in size
Method in brief: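 Here, 3,000 PR-UAS-bla HEK293T cells per well were treated with compounds for 16 hr after a 6 hr preincubation at 37C and 5% CO2; cell viability is the CellTiter-Glo luminescence signal.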
Potency is the fitted concentration of half-maximal effect.

Q: For O=c1[nH]c(=O)n([C@H]2CCCO2)cc1F, which Potency is on record?
A: The Potency was “inactive”.

Q: With C=CCNC(N)=S as the compound, how does the Potency read?
A: Its Potency is 21.2 µM (active) and inactive.

Q: With c1ccc2c(c1)ccc1ccccc12 as the compound, how does the Potency read?
A: The Potency was “inactive”.

Q: For CC(=O)OCC(=O)[C@@]12N=C(C)O[C@@H]1C[C@H]1[C@@H]3CCC4=CC(=O)C=C[C@]4(C)[C@H]3[C@@H](O)C[C@@]12C, which Potency is on record?
A: Its Potency is “inactive”.

Q: With Cc1ccc2oc(=O)ccc2c1 as the compound, how does the Potency read?
A: The Potency was “inactive”.

Q: For CCC(O)OC(O)CC (stereo not drawn), which Potency is on record?
A: The Potency was “inactive”.

Q: With O=C(O)c1ccc(C(=O)O)cc1 as the compound, how does the Potency read?
A: The Potency was “inactive”.

Q: With CCCCCCCCCCCCc1ccccc1 as the compound, how does the Potency read?
A: The Potency was “inactive”.

Q: For CCCCCC1=CCCC1=O, which Potency is on record?
A: Its Potency is “inactive”.

Q: With CCCCC(CC)COC(=O)CCCCC(=O)OCC(CC)CCCC (stereo not drawn) as the compound, how does the Potency read?
A: The Potency was “inactive”.

Q: Which Potency does the source give for CCCCCC(N)=O here?
A: The Potency was “inactive”.

Q: For CC(=O)c1ccccc1, which Potency is on record?
A: Its Potency is “inactive”.

Q: Which Potency does the source give for CSCCC=O here?
A: The Potency was “inactive”.

Q: For Cc1ccc(N(C)C)cc1, which Potency is on record?
A: Its Potency is “inactive”.

Q: Which Potency does the source give for CCCCCCCC(=O)OC here?
A: The Potency was “inactive”.

Q: For CCc1cccc(C)c1N, which Potency is on record?
A: The Potency was “inactive”.

Q: Which Potency does the source give for OCC(CO)(CBr)CBr here?
A: The Potency was “inactive”.

Q: Which Potency does the source give for CC[C@H](C)C(=O)O[C@H]1C[C@@H](C)C=C2C=C[C@H](C)[C@H](CC[C@@H]3C[C@@H](O)CC(=O)O3)[C@H]21 here?
A: The Potency was 7.66 µM (active).

Q: With CN(C)CCCN as the compound, how does the Potency read?
A: Its Potency is “inactive”.

Q: With O=S1(=O)CC=CC1 as the compound, how does the Potency read?
A: The Potency was “inactive”.

Q: Which Potency does the source give for CC(C)(C)[C@@H](O)[C@@H](Cc1ccc(Cl)cc1)n1cncn1 here?
A: The Potency was “inactive”.

Q: For C#CCN(C)Cc1ccccc1, which Potency is on record?
A: The Potency was “inactive”.

Q: For C[Si](O[Si](C)(C)C)O[Si](C)(C)C, which Potency is on record?
A: The Potency was “inactive”.

Q: Which Potency does the source give for Oc1cccc2ccccc12 here?
A: Its Potency is “inactive”.

Q: With CCCCCC/C(C=O)=C\c1ccccc1 as the compound, how does the Potency read?
A: The Potency was “inactive”.

Q: For CCCCCCCCCCCCCCO, which Potency is on record?
A: Its Potency is “inactive”.

Q: Which Potency does the source give for Nc1cc([N+](=O)[O-])ccc1O here?
A: The Potency was “inactive”.

Q: For O=C(O)c1cc(O)c(O)c(O)c1, which Potency is on record?
A: Its Potency is “inactive”.

Q: Which Potency does the source give for O=C(O)c1ccc2c(c1)C(=O)OC2=O here?
A: Its Potency is “inactive”.

Q: For O=C(Oc1ccccc1)c1ccccc1, which Potency is on record?
A: Its Potency is “inactive”.

Q: Which Potency does the source give for OC[C@H]1O[C@@](CO)(O[C@H]2O[C@H](CO)[C@@H](O)[C@H](O)[C@H]2O)[C@@H](O)[C@@H]1O here?
A: The Potency was “inactive”.

Q: Which Potency does the source give for O=c1[nH]c(=O)n([C@H]2C[C@H](O)[C@@H](CO)O2)cc1Br here?
A: Its Potency is “inactive”.

Q: With CC(=O)CC(=O)Nc1ccccc1C as the compound, how does the Potency read?
A: Its Potency is “inactive”.

Q: With Fc1ccc(Br)cc1 as the compound, how does the Potency read?
A: Its Potency is “inactive”.

Q: With CC(c1cc2ccccc2s1)N(O)C(N)=O (stereo not drawn) as the compound, how does the Potency read?
A: The Potency was “inactive”.

Q: With C=CCOC(=O)c1ccccc1C(=O)OCC=C as the compound, how does the Potency read?
A: Its Potency is “inactive”.

Q: With CC1CCC(C(C)C)C(O)C1 (stereo not drawn) as the compound, how does the Potency read?
A: Its Potency is “inactive”.

Q: For Cc1cccnc1, which Potency is on record?
A: Its Potency is “inactive”.
